USP28 block = inhibitors of human USP28 deubiquitinase | Ubiquitin carboxyl-terminal hydrolase 28 (Homo sapiens), Q96RU2 | AID 1645857, 2021 | inhibition, % at 25 µM | purified USP28, Ub-rhodamine cleavage fluorescence, 30 min | actives 3% (n = 47,000)
USP30 inh = inhibitors of human USP30 deubiquitinase; Ubiquitin carboxyl-terminal hydrolase 30 (Homo sapiens), Q70CQ3; purified USP30, Ub-rhodamine cleavage fluorescence; inhibition, % at 25 µM; actives 5.3% (n = 47,000); AID 1645860, 2021
OTUD3 block = inhibitors of human OTUD3 deubiquitinase; OTU domain-containing protein 3 (Homo sapiens), Q5T2D3; purified OTUD3, Ub-rhodamine fluorescence, 2 h; inhibition, % at 25 µM; actives 0.7% (n = 47,000); AID 1645858, 2021
USP17 block = inhibitors of human USP17 deubiquitinase; Ubiquitin carboxyl-terminal hydrolase 17-like protein 5 (Homo sapiens), A8MUK1; purified USP17, Ub-rhodamine cleavage fluorescence, 3 h; inhibition, % at 50 µM; actives 6.5% (n = 47,000); AID 1645855, 2021
USP8 block = inhibitors of human USP8 deubiquitinase | Ubiquitin carboxyl-terminal hydrolase 8 (Homo sapiens), P40818 | purified USP8, Ub-rhodamine cleavage fluorescence, 30 min | inhibition, % at 20 µM | actives 4.2% (n = 47,000) | AID 1645853, 2021
Target sequence (P40818 whole entry, looked up): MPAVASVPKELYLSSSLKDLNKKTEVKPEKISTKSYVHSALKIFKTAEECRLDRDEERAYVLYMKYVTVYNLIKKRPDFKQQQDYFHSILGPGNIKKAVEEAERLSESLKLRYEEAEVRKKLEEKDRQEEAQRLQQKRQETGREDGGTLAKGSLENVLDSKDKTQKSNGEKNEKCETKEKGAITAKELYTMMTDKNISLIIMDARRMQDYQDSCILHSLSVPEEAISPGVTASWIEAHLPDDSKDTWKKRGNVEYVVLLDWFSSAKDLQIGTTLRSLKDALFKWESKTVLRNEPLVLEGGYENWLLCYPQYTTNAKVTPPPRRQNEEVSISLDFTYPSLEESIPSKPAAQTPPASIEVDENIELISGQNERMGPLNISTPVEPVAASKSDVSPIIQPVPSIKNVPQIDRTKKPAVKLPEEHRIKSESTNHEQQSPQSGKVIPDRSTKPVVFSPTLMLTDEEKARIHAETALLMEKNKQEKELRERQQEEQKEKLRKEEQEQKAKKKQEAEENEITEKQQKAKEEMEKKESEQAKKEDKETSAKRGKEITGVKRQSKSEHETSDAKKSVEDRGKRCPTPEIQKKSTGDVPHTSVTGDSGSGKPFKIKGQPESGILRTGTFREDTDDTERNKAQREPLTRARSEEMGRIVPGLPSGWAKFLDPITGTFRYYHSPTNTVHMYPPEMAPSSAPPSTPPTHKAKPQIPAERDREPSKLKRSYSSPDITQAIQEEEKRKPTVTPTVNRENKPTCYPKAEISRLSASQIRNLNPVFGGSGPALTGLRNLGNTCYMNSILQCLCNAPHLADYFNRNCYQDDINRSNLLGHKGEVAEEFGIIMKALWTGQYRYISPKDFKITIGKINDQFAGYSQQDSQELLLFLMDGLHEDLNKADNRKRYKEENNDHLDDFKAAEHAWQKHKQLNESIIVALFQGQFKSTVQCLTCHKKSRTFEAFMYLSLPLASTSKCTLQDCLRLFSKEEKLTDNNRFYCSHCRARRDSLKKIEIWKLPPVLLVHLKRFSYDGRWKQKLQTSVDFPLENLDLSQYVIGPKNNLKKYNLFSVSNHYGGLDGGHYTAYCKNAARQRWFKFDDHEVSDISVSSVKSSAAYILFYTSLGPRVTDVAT
Starred values were filed as active, the others as inactive; i = inactive; x = no result given. Sampled rows, rich in hits. Any-hit rate of the full collection: about 13%. No stated cut-off is given here; in the data, active means inhibition above about 30%; inactive means the rest.

SMILES	USP28 block	USP30 inh	OTUD3 block	USP17 block	USP8 block
CSCCC(NC(=O)c1sccc1C)c1nnc2ccccn12 (configuration not stated)	13	41*	12	15	15
Cc1cc(=O)oc2c1c(C)nn2-c1ccc([N+](=O)[O-])cc1	-20	-43	-8	-19	-219
COc1ccccc1OCCNC(=O)c1cc(C2CC2)nc2c1cnn2C(C)C	61*	10	5	20	17
Cc1c(OCc2ccccc2)noc1C1CCN(C(=O)NC2CCOCC2)CC1	36*	-18	2	0	-6
CCCc1nnc(NC(=O)c2cccnc2OCC)s1	-66	21	12	15	18
O=C(/C(=C/c1ccccc1Cl)c1ccccc1)N1CCN(c2ccccc2F)CC1	-2	15	2	-1	-20
CC(C)=CCC/C(C)=C/COc1ccc(/C=C2\C(=O)N(O)[C@@H](C)C(=O)N2O)cc1	47*	33*	6	4	4
COc1ccc(CCNC(=O)c2ccc3c(c2)SC2=NS(=O)(=O)CCN23)cc1	16	-5	-19	-3	35*
COc1ccc2c(c1)c(=O)c(C(=O)c1ccc(Cl)cc1)cn2CC(=O)Nc1ccc(Cl)cc1	-27	-94	-21	1	16
O=C(Nc1ccc2c(c1)OCCO2)c1c(-c2ccccc2)nnc2ccccc12	-5	-12	-7	31*	-25
COc1ccc(-c2cc(-c3ccc(O)cc3)nc(N)c2C#N)cc1OC	73*	50*	20	46*	4
COCc1nn(C)c2c1CN(C(=O)c1ccc3c(c1)OCO3)CC2	5	13	7	5	2
COc1ccc(OC)c(NC(=O)C(C)N2c3cccc4cccc(c34)S2(=O)=O)c1 (configuration not stated)	11	-28	8	2	41*
COc1ccc(C(C)=O)cc1CC(=O)Nc1nc2ccccc2[nH]1	24	21	5	59*	28
COc1ccc(/C=C/C(=O)Nc2ccc(Cl)c(-c3nc4ncccc4o3)c2)cc1	9	12	-5	0	58*
Cc1nn(-c2ccc([N+](=O)[O-])cc2)c(C)c1-c1nc2ccccc2[nH]1	37*	63*	9	5	-51
NS(=O)(=O)c1ccc(NC(=O)C2Cc3ccccc3C(=O)O2)cc1 (configuration not stated)	0	6	0	16	36*
O=C(/C=C/c1c[nH]c2ccccc12)c1ccc([N+](=O)[O-])cc1	-12	-15	-5	-7	-8
Cc1ccc(NC(=O)Cn2c(=O)n(CC(=O)NCCc3ccccc3)c(=O)c3sccc32)cc1C	11	47*	1	23	50*
COc1cc(-c2nc(C(N)=O)c3[nH]c(=O)n(-c4ccccc4)c3n2)ccc1O	7	-31	13	26	23
COc1ccc(C)cc1NCC(=O)Nc1ncc(Cl)c(C)c1Cl	-2	-82	-10	24	36*
O=C(Nc1ccc(-n2ccc(C(F)(F)F)n2)cc1)Nc1ccc2c(c1)CCO2	41*	32*	16	12	9
COc1ccccc1-c1nc(Cn2nnc(C(=O)Nc3cc(C)cc(C)c3)c2N)c(C)o1	0	35*	-9	66*	11
O=C(NC1CCCCC1)c1ccc(SCCN2CCCCC2)nc1	-5	-18	-6	-10	-4
CCc1ccc(-c2cc3c(=O)n(Cc4nc(-c5ccccn5)no4)ccn3n2)cc1	-7	-95	-11	31*	-17
SMILES	USP28 block	USP30 inh	OTUD3 block	USP17 block	USP8 block
O=C(CSc1nc2ccccc2n1S(=O)(=O)c1ccc(Br)cc1)Nc1ccc([N+](=O)[O-])cc1Cl	54*	-48	15	-10	-57
O=C(NCC(O)COc1ccc([N+](=O)[O-])cc1)Nc1ccccc1 (configuration not stated)	9	5	-12	-16	-91
c1ccc(-n2nnnc2Oc2ccc3oc4c(c3c2)CCCC4)cc1	x	x	5	13	-4
O=C(Cn1c(=O)c2cccnc2n(-c2ccccc2)c1=O)Nc1ccccc1F	-208	i	-121	-76	18
CSc1nc2ncn(CC(=O)Nc3ccc(Br)cc3)c(=O)c2s1	-6	1	-2	-5	82*
CC1CCCN(S(=O)(=O)c2nn(Cc3ccccc3)cc2C(=O)O)C1 (configuration not stated)	0	4	2	-3	-44
CC(C)C(C(=O)N1CCN(c2ccccc2)CC1)N1Cc2ccccc2C1=O (configuration not stated)	-11	-10	-11	-3	-2
O=C(COc1ccc(Cl)cc1)Nc1ccccc1C(=O)Nc1ccccc1	-16	0	-10	-29	-40
COc1ccc(C(=O)Nc2cc(-c3ccccn3)no2)c(OC)c1	5	10	10	33*	15
COc1cc2ccccc2cc1C(=O)Nc1ccccc1-c1nc2ccccc2[nH]1	10	1	3	0	10
O=c1c(NCCCN2CCCC2)nc2ccncc2n1Cc1ccccc1	-6	0	-18	58*	-3
O=C(Cn1c(=O)n(Cc2ccc(F)cc2)c(=O)c2ncccc21)Nc1ccccc1	16	65*	5	24	14
COc1ccccc1CC(=O)Nc1cnc(-c2ccccc2)nc1	-2	-6	0	-13	-2
Cc1ccc(CNC(=O)c2ccc(N3C(=O)[C@@H]4Cc5ccccc5CN4C3=O)cc2)cc1	11	49*	11	62*	5
COc1ccccc1CNC(=O)CCc1cn(Cc2ccc(Cl)cc2)c2ccccc12	9	0	12	32*	0
COc1ccccc1C1c2[nH]c3ccccc3c2C[C@H]2C(=O)N(CCCN3CCOCC3)CC(=O)N12 (some centres not stated)	-34	-44	-18	-27	-28
CCc1ccc(NC(=O)C2CCN(c3nc4nc[nH]c(=O)c4s3)CC2)cc1	-3	34*	16	14	18
COc1ccc(NC(=O)Cn2c(=O)n(CCC(=O)NC3CCCC3)c(=O)c3ccccc32)cc1Cl	4	12	1	5	-5
CNc1cc(C2CN(C(=O)c3cscn3)CCO2)nc(C)n1 (configuration not stated)	6	14	16	19	6
O=C(NCC(c1ccc(Cl)cc1)N1CCOCC1)c1cc(-c2ccccc2)on1 (configuration not stated)	12	24	7	10	12
Cc1ccc(CN2CC[C@@H]3[C@H]2C(=O)NC[C@H](CCC(=O)N2CCN(c4ccccn4)CC2)N3C)cc1	-5	-32	-10	-78	8

Screening results (PubChem BioAssay)
